Assay outcomes: PubChem BioAssay, National Center for Advancing Translational Sciences (NCATS)
TRb-SRC2 inh – disrupts binding of human TR beta to SRC2; P10828; TRbeta-SRC2 peptide binding, fluorescence polarization; receptor liganded with 1 µM T3; Potency, µM (doses to about 106 µM), without a hit: at the highest dose activity change, negative = inhibition, actives largely listed as inhibitors; 280,000 compounds, 0.065% hits;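 further: potency means the concentration at half of the fitted maximal effect; plate controls were bound peptide for no effect and peptide without receptor for full effect; nearly all actives have a fitted effect of over 50% in size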
Target sequence (P10828 whole entry, looked up): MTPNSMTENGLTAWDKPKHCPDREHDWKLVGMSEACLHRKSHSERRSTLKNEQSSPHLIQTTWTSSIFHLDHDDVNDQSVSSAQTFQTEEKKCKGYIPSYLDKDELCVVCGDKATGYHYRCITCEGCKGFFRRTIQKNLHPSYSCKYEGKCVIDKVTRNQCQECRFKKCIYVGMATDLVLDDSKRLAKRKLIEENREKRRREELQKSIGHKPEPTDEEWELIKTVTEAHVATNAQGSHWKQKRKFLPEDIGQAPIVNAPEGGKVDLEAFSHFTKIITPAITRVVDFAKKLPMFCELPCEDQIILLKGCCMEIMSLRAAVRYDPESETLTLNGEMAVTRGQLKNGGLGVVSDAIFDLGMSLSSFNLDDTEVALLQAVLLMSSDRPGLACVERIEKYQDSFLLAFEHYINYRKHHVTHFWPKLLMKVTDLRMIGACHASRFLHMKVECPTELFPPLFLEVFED
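Binding of a 20-amino-acid Texas Red SRC2 peptide (20 nM) to TRb ligand-binding domain (0.6 uM) with agonist T3 at 1 uM was followed by fluorescence polarization after a 5 hr room-temperature incubation.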
TexasRed fluor – counter-screen for TRb-SRC2 inhibitors: fluorescence interference | TRb/SRC2 Texas Red total fluorescence interference | 280,000 compounds, 0.29% hits | Potency, µM (series often up to 106 µM), without a hit: top-dose fluorescence change, negative = quenching | AID 1479; active means well fitted curve in either direction with a large enough effect; inconclusive means small, poorly fitted or top-dose-only effect; further: potency means the concentration at half of the fitted maximal effect; on the % scale 0 is the no-effect control and ±100 the full control effect
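Flags fluorescent or light-absorbing compounds by total fluorescence, S + 2P, at 555 nm excitation and 632 nm emission. Mixture: 20 nM Texas Red SRC2 peptide, 0.6 uM human TRb LBD, 1 uM T3, 5% DMSO; compound exposure 5 h at ambient temperature.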
PNC assembly inh – perinucleolar compartment assembly inhibition | PC3M PTB-GFP, PNC prevalence imaging, 16 h; stronger effect = lower value | activity change (PNC), negative = inhibition, % at 10 µM | 140,000 compounds, 3.1% hits;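 active means readout at or below -70, meaning at least 70% loss of cells showing the perinucleolar compartment, a nuclear body marking cancer cells; inconclusive means readout between -30 and a set limit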;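 further: plate controls were DMSO wells for no effect and camptothecin positive control wells for full effect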
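Read-out is percentage of cells bearing a perinucleolar compartment, from automated 20x imaging of fixed, Hoechst-stained PC3M PTB-GFP cells. Cells were seeded 4 h, then exposed 16 h to compound (23 nl of library stock) in duplicate plates.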
Tau fibril ThT – inhibitors of human tau fibril formation, thioflavin T binding; P10636; recombinant tau K18 P301L, heparin-induced fibrillization, ThT fluorescence; Potency, µM (doses to about 57.4 µM), without a hit: top-dose activity, negative = inhibition, usual class: inhibitors; 270,000 compounds, 2.1% hits; further: potency means the concentration at half of the fitted maximal effect; on the % scale 0 is the no-effect control and ±100 the full control effect; nearly all actives have a fitted effect of over 55% in size
Target sequence (P10636 561-689 P618L limits assumed): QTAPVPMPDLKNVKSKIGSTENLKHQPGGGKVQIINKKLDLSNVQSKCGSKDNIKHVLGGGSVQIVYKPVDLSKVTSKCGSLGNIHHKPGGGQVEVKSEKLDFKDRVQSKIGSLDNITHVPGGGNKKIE
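In this qHTS, human K18 P301L tau is incubated with compound and heparin for 6 hr at 37 C, and Thioflavin T fluorescence then reports fibril load.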
Tau fluor cs – counter-screen for tau fibril formation inhibitors; 280,000 compounds, 0.93% hits; tau K18 P301L Alexa594 fluorescence, heparin fibrillization; Potency, µM (series often up to 57.7 µM), without a hit: top-dose activity change, negative = decrease; AID 1463; further: potency means the concentration at half of the fitted maximal effect; on the % scale 0 is the no-effect control and ±100 the full control effect; nearly all actives have a fitted effect of over 55% in size
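Human tau K18 P301L (15 uM unlabeled, 0.24 uM Alexa 594-labeled) in 100 mM sodium acetate pH 7 with 20 uM heparin, 6 hr at 37 C. ThT 30 uM added, 1 hr ambient; Alexa 594 FP and total fluorescence read at 555/632 nm.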
Tau fibril FP – inhibitors of human tau fibril formation; K18 P301L tau heparin fibrillization, Alexa594 FP, 6 h; Potency, µM (doses to about 57.7 µM), for the others: at the highest dose activity, negative = inhibition, usual class: inhibitors; 280,000 compounds, 0.39% hits; further: potency means the concentration at half of the fitted maximal effect; on the % scale 0 is the no-effect control and ±100 the full control effect; nearly all actives have a fitted effect of over 55% in size
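K18 P301L tau (15 uM unlabeled/0.24 uM Alexa 594-labeled, final) + compound + heparin 20 uM final; 100 mM NaOAc pH 7; 6 hr 37 C; ThT 30 uM final added, 1 hr RT; FP ex 555/em 632 nm.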
Tau fibril TEM – Inhibits tau K18 fibrillization by TEM grading; AID 1719; fibril grade (0 = clumped fibrils, 4 = only tiny pieces) (test concentration not listed); recombinant tau K18 P301L fibrillization, TEM grading; stronger effect = higher value; 45 compounds, 70% hits; shares compounds with Tau fibril ThT;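 active means compounds whose electron micrographs showed tau fibrils broken into shorter filaments or fragments, graded high on fibril breakup; inconclusive means micrographs gave an unclear fibril picture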
tau sediment – inhibitors of human tau fibrillization, sedimentation test; shares compounds with Tau fibril ThT; recombinant tau K18 P301L (four-repeat tau fragment), sedimentation SDS-PAGE densitometry; inhibition, % at 100 µM; 110 compounds, 50% hits; in the data active means inhibition above about 40%; inconclusive means no clear call, values can overlap the other calls; inactive means below about 18%
An asterisk follows results filed as active; ? = inconclusive; / = not tested or not shown; ! = a repeat was not active; [ ] = remark or other dose. An excerpt weighted towards active compounds, which were near 4.6% of everything screened. Unless noted, the call rests on the fitted dose curve; in most records, active means well fitted curve in the direction sought with a large enough effect; inconclusive means small, poorly fitted or top-dose-only effect, or another doubt; inactive means no such curve, though single readings can be large; an effect the other way counts as inactive or inconclusive.

SMILES	TRb-SRC2 inh	TexasRed fluor	PNC assembly inh	Tau fibril ThT	Tau fluor cs	Tau fibril FP	others
Cc1ccccc1N/N=C/c1sc(=O)n(Cc2cccc(C(=O)O)c2)c1Cl	0.9%	-6.0%	/	28.2µM*	?	-7.1%
CCC(=O)Nc1ccc(C(=O)CN2CCC(C)CC2)cc1	3.0%	0.5%	/	?	-6.9%	8.7%
Cc1cc2c(cc1[N+](=O)[O-])NC(CNC(C)C)CC2 (stereo not given)	1.1%	0.8%	/	-11.7%	0.7%	3.3%
CN(C)c1ccc(-c2cc[nH]c(=O)c2N)cc1	/	/	/	/	/	/	Tau fibril TEM=3*;tau sediment=68.0*
CCOc1ccc(C2C(C#N)=C(N)SC(N)=C2C#N)c(OCC)c1	4.7%	-2.4%	-0.6	?	?	?
C[C@@H](C(=O)Nc1ccc2ccccc2c1)[C@H]1C[C@]1(C)[C@H](NC(=O)OCc1ccccc1)c1ccccc1	-4.0%	-9.0%	-9.0	-12.7%	-26.0%	?
COc1cccc(N=Nc2c(N)[nH]n3c(=O)cc(-c4ccccc4)nc23)c1	-0.8%	-3.7%	12.4	3.98µM*	?	9.3%
COc1cc(/C=C2\SC(=O)N(CC(=O)Nc3cccc(C)c3)C2=O)cc([N+](=O)[O-])c1O	1.7%	-12.1%	/	12.6µM*	?	-2.1%
CN(C)C(=O)c1ccc(-c2cc[nH]c(=O)c2N)cc1	/	/	/	/	/	/	Tau fibril TEM=0;tau sediment=48.0*
Cc1ccccc1OCC(=O)NCC(=O)N/N=C/c1cccc([N+](=O)[O-])c1	-0.7%	-2.6%	/	-12.0%	-1.8%	2.3%
Cc1ccc(S(=O)(=O)N(C)c2nc3ccccc3[nH]c2=S)cc1	-1.5%	-2.6%	/	1.12µM*	-24.3%	?	Tau fibril TEM=0;tau sediment=?
O=C1Nc2ccccc2/C1=C/c1cccnc1	5.6%	-0.5%	/	?	-9.6%	1.1%
COc1cc(OC)c(NC(=O)C2CCCN(c3ncnc4c3nc3n4CCCCC3)C2)cc1Cl (stereo not given)	-8.1%	17.8µM*[quencher]	/	?	-14.1%	5.5%
Cc1ccc(N2C(=O)SC(Cc3ccccc3)C2=O)cc1 (stereo not given)	-9.9%	-1.2%	/	?	-23.8%	?	Tau fibril TEM=?;tau sediment=?
Nc1c(-c2ccncc2)cc[nH]c1=O	/	/	/	/	/	/	Tau fibril TEM=0;tau sediment=55.0*
COC(=O)c1cc(NC(=O)c2ccccc2)c(=O)oc1/C=C/Nc1ccc(Oc2ccccc2)cc1	-25.4%	28.0%	/	?	-25.7%	6.0%
CNC[C@H](O)c1ccc(O)c(O)c1	1.4%	0.7%	6.9	14.1µM*!	?	12.6µM*!
O=C(Cc1ccc(Cl)cc1Cl)Nc1cccc(S(=O)(=O)Nc2ccccc2F)c1	6.7%	-1.9%	28.1	?	-17.7%	28.2µM*
Nc1nonc1OCCOCCOCCOc1nonc1N	-4.9%	-3.0%	/	3.0%	-1.4%	-5.9%
COc1cc(/C=N/N=C2/NC(=O)C(CC(=O)O)S2)ccc1OCc1ccc(Cl)cc1 (stereo not given)	4.6%	-19.3%	-16.5	-8.3%	3.7%	12.2%	tau sediment=18.0
CN(C)S(=O)(=O)c1cc(NC(=O)CSc2ncc(C(F)(F)F)cc2Cl)ccc1Cl	-9.8%	-1.9%	2.8	1.4%	?	28.2µM*
COC(=O)c1c(NC(=O)CCCOc2ccc(C)cc2)sc2c1C(C(=O)OC)CC2 (stereo not given)	1.5%	6.0%	/	7.94µM*	?	?	Tau fibril TEM=2*;tau sediment=56.0*
Nc1nonc1OCCN1CCN(c2ccc([N+](=O)[O-])c3cccnc23)CC1	-3.4%	-3.8%	/	17.8µM*	?	-0.9%
O=C(Cc1nc2ccccc2[nH]1)c1ccc([N+](=O)[O-])cc1	-0.7%	-1.6%	/	15.8µM*	?	?
CCOc1ccc(CCNC(=O)C2CCN(c3ncnc4c3nc3n4CCCCC3)CC2)cc1	-9.4%	22.4µM*[quencher]	/	-6.8%	-0.4%	-1.1%
SMILES	TRb-SRC2 inh	TexasRed fluor	PNC assembly inh	Tau fibril ThT	Tau fluor cs	Tau fibril FP	others
Cc1ccc(C)c2[nH]c(=O)c(C(c3nnnn3Cc3ccccc3)N3CCc4ccccc4C3)cc12 (stereo not given)	-4.9%	-0.4%	-14.8	22.4µM*	-20.8%	?
CC(C)(C)c1ccc(C(=O)NNC(=S)NCc2ccco2)cc1	-4.4%	-3.7%	/	-5.0%	-2.1%	3.2%
CO[C@@H](C(C)C)[C@@H](C)[C@@H]1OC(=O)C[C@@H]1O	-19.4%[11.2 µM]	?	/	-9.6%[11.5 µM]	-8.8%[11.6 µM]	0.3%[11.6 µM]
O=S(=O)(c1ccc(N=C2NN=C(c3cc(F)ccc3F)CS2)cc1)N1CCOCC1	-6.5%	-3.0%	/	6.31µM*	?	?	Tau fibril TEM=3*;tau sediment=44.0*
Fc1ccccc1CSc1nnc(-c2cnccn2)n1Cc1ccco1	-0.2%	-1.2%	-100.0*	-3.6%	-2.7%	1.5%
CCOc1ccc(Nc2cc(Nc3ccccc3OCC)nc(C=C(C#N)C#N)n2)cc1	-1.5%	-7.0%	/	2.82µM*	-19.3%	1.0%
Oc1c(Cl)cc(Cl)cc1/C=N/NC(=S)NC1CC2C=CC1C2 (stereo not given)	-0.4%	-7.9%	/	?	28.2µM*[quencher]	7.4%
Cc1cc2c(N)cccc2nn1	3.5%	-1.0%	27.2	3.16µM*	?	?	Tau fibril TEM=3*;tau sediment=64.0*
CCCC(C)C(=O)Nc1nc(C)c(-c2csc(Nc3ccccc3OC)n2)s1 (stereo not given)	13.5%	1.1%	?	?	?	?
CN(C)S(=O)(=O)c1cccc(N=C2NN=C(c3ccccc3)CS2)c1	-4.6%	-4.8%	?	8.91µM*	?	?	Tau fibril TEM=3*;tau sediment=?
c1ccc(-n2nnnc2CN2CCOCC2)cc1	-21.8%[53 µM]	1585µM*[quencher]	29.2	3.8%	2.7%	3.8%
Cc1ccc(-n2cccc2/C=C2\C(=N)N3N=C(c4ccco4)SC3=NC2=O)cc1	11.1%	-6.0%	/	?	-15.1%	10.2%
CC12CCC(c3nnc(SCc4ccc(Cl)cc4)nc31)C2(C)C (stereo not given)	7.6%	1.7%	0.6	-10.3%	-10.7%	-4.3%
O=C(NCCc1ccc(Cl)cc1)C1CCN(c2ncnc3c2nc2n3CCCCC2)CC1	-1.5%	-5.4%	/	-2.1%	-5.6%	-3.7%
